Test results reported in PubChem BioAssay AID1159580 (chemical genetic matrix, 2015).
Among all 5,500 compounds or so, about 2,000 (36%) were called active. Another 18% or so got no clear call; they are omitted. This is one part of the list. Unmarked numbers belong to inactive results. Rule as the data show it: active = normalized growth mostly below about 0.91 (no sharp cut-off); inconclusive = no clear call, values can overlap the other calls; inactive = mostly above about 0.92.

Experiment: chemical genetic growth profiling, strain panel (AID 1159580);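 also: tested at 20 µM; growth read once vehicle control cultures reached saturation at 30 °C; 1 = growth at the plate median or of vehicle wells; lower values mean less growth of the strain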
Conditions: S. cerevisiae deletion strains, growth OD
[1] = locus YAR019C, strain CDC15, active compounds read low
[2] = locus YBL105C, strain PKC1, active compounds read low
[3] = locus YBR135W, strain CKS1, active compounds read low
[4] = locus YBR136W, strain MEC1, active compounds read low
[5] = locus YBR160W, strain CDC28, active compounds read low
[6] = locus YDL017W, strain CDC7, active compounds read low
[7] = locus YDL028C, strain MPS1, active compounds read low
[8] = locus YDL101C, strain DUN1, active compounds read low
[9] = locus YDL108W, strain KIN28, active compounds read low
[10] = locus YDL132W, strain cdc53, active compounds read low
[11] = locus YDL214C, strain PRR2, active compounds read low
[12] = locus YDR052C, strain DBF4, active compounds read low
[13] = locus YDR054C, strain cdc34, active compounds read low
[14] = locus YDR226W, strain ADK1, active compounds read low
[15] = locus YDR477W, strain SNF1, active compounds read low
[16] = locus YER123W, strain YCK3, active compounds read low
[17] = locus YER133W, strain GLC7, active compounds read low
[18] = locus YFL009W, strain cdc4, active compounds read low
[19] = locus YFL029C, strain CAK1, active compounds read low
[20] = locus YFR003C, strain YPI1, active compounds read low
[21] = locus YFR019W, strain FAB1, active compounds read low
[22] = locus YFR028C, strain CDC14, active compounds read low
[23] = locus YGR040W, strain KSS1, active compounds read low
[24] = locus YGR052W, strain FMP48, active compounds read low
[25] = locus YGR092W, strain DBF2, active compounds read low
[26] = locus YHR030C, strain SLT2, active compounds read low
[27] = locus YHR079C, strain IRE1, active compounds read low
[28] = locus YHR082C, strain KSP1, active compounds read low
[29] = locus YHR205W, strain SCH9, active compounds read low
[30] = locus YIL147C, strain SLN1, active compounds read low
[31] = locus YJL095W, strain BCK1, active compounds read low
[32] = locus YJL128C, strain PBS2, active compounds read low
[33] = locus YJL157C, strain FAR1, active compounds read low
[34] = locus YJR016C, strain ILV3, active compounds read low
[35] = locus YJR066W, strain TOR1 (second series), active compounds read low
[36] = locus YJR066W, strain TOR1, active compounds read low
[37] = locus YKL048C, strain ELM1, active compounds read low
[38] = locus YKL067W, strain YNK1, active compounds read low
[39] = locus YKL101W, strain HSL1, active compounds read low
[40] = locus YKL193C, strain SDS22, active compounds read low
[41] = locus YKL203C, strain TOR2, active compounds read low
[42] = locus YLR113W, strain HOG1, active compounds read low
[43] = locus YLR133W, strain CKI1, active compounds read low
[44] = locus YLR403W, strain SFP1, active compounds read low
[45] = locus YML070W, strain DAK1, active compounds read low
[46] = locus YMR001C, strain CDC5, active compounds read low
[47] = locus YMR205C, strain PFK2 (second series), active compounds read low
[48] = locus YMR277W, strain FCP1, active compounds read low
[49] = locus YNL006W, strain LST8, active compounds read low
[50] = locus YNL020C, strain ARK1, active compounds read low
[51] = locus YNL161W, strain CBK1, active compounds read low
[52] = locus YNL183C, strain NPR1, active compounds read low
[53] = locus YNL207W, strain RIO2, active compounds read low
[54] = locus YNL222W, strain SSU72, active compounds read low
[55] = locus YNL307C, strain MCK1 (second series), active compounds read low
[56] = locus YOL078W, strain AVO1, active compounds read low
[57] = locus YOL136C, strain PFK27, active compounds read low
[58] = locus YOR061W, strain CKA2, active compounds read low
[59] = locus YOR119C, strain RIO1, active compounds read low
[60] = locus YOR231W, strain MKK1, active compounds read low
[61] = locus YOR329C, strain SCD5, active compounds read low
[62] = locus YPL031C, strain PHO85, active compounds read low
[63] = locus YPL153C, strain RAD53, active compounds read low
[64] = locus YPL204W, strain HRR25, active compounds read low
[65] = locus YPL209C, strain IPL1, active compounds read low
[66] = locus YPL256C, strain CLN2, active compounds read low
[67] = locus YPR025C, strain CCL1, active compounds read low
[68] = locus YPR106W, strain ISR1, active compounds read low
[69] = locus YPR111W, strain DBF20, active compounds read low
[70] = strain NNK1, active compounds read low
[71] = strain TSCII, active compounds read low

N#CC1=C(N)C(C#N)(C#N)C2(CCCCC2)C2CCCC=C12 (stereo unspecified)
normalized growth [1]: 0.984 | normalized growth [2]: 0.982 | normalized growth [3]: 0.979 | normalized growth [4]: 0.982 | normalized growth [5]: 0.982 | normalized growth [6]: 0.98 | normalized growth [7]: 0.985 | normalized growth [8]: 0.983 | normalized growth [9]: 0.988 | normalized growth [10]: 0.98 | normalized growth [11]: 0.993 | normalized growth [12]: 0.977 | normalized growth [13]: 0.973 | normalized growth [14]: 0.983 | normalized growth [15]: 0.982 | normalized growth [16]: 0.984 | normalized growth [17]: 0.978 | normalized growth [18]: 0.978 | normalized growth [19]: 0.973 | normalized growth [20]: 0.985 | normalized growth [21]: 0.985 | normalized growth [22]: 0.985 | normalized growth [23]: 0.971 | normalized growth [24]: 1.05 | normalized growth [25]: 0.958 | normalized growth [26]: 0.972 | normalized growth [27]: 0.989 | normalized growth [28]: 0.975 | normalized growth [29]: 0.953 | normalized growth [30]: 0.985 | normalized growth [31]: 0.951 | normalized growth [32]: 0.961 | normalized growth [33]: 0.991 | normalized growth [34]: 0.989 | normalized growth [35]: 0.969 | normalized growth [36]: 0.968 | normalized growth [37]: 0.985 | normalized growth [38]: 1 | normalized growth [39]: 0.98 | normalized growth [40]: 0.981 | normalized growth [41]: 1.02 | normalized growth [42]: 0.959 | normalized growth [43]: 1 | normalized growth [44]: 0.979 | normalized growth [45]: 0.989 | normalized growth [46]: 0.98 | normalized growth [47]: 1 | normalized growth [48]: 0.985 | normalized growth [49]: 0.99 | normalized growth [50]: 0.998 | normalized growth [51]: 0.979 | normalized growth [52]: 0.963 | normalized growth [53]: 0.971 | normalized growth [54]: 0.982 | normalized growth [55]: 0.995 | normalized growth [56]: 0.979 | normalized growth [57]: 0.99 | normalized growth [58]: 1 | normalized growth [59]: 0.995 | normalized growth [60]: 0.973 | normalized growth [61]: 0.979 | normalized growth [62]: 0.978 | normalized growth [63]: 0.96 | normalized growth [64]: 0.971 | normalized growth [65]: 0.988 | normalized growth [66]: 0.965 | normalized growth [67]: 0.98 | normalized growth [68]: 0.986 | normalized growth [69]: 0.987 | normalized growth [70]: 0.985 | normalized growth [71]: 0.979

CCN(CC)CCCCCCCCOC(=O)c1cc(OC)c(OC)c(OC)c1
normalized growth (locus YAL040C, strain CLN3, active compounds read low): 1.01 | normalized growth (locus YDR363W, strain ESC2, active compounds read low): 1.01 | normalized growth (locus YER002W, strain NOP16, active compounds read low): 0.999 | normalized growth (locus YGR078C, strain PAC10, active compounds read low): 1.01 | normalized growth (locus YNL175C, strain NOP13, active compounds read low): 1.01 | normalized growth (locus YNL197C, strain WHI3, active compounds read low): 1.02 | normalized growth (locus YNL224C, strain SQS1, active compounds read low): 0.985 | normalized growth (locus YNL322C, strain KRE1, active compounds read low): 0.992 | normalized growth (locus YOR083W, strain WHI5 (second series), active compounds read low): 1.03

COc1cc(N=Cc2cc(Cl)cc(Cl)c2OC(=O)c2cc(OC)c(OC)c(OC)c2)c(OC)cc1Cl
normalized growth [1]: 0.965 | normalized growth [2]: 0.977 | normalized growth [3]: 0.969 | normalized growth [4]: 0.974 | normalized growth [5]: 0.968 | normalized growth [6]: 0.981 | normalized growth [7]: 0.959 | normalized growth [8]: 0.962 | normalized growth [9]: 0.945 | normalized growth [10]: 0.966 | normalized growth [11]: 0.369 (active) | normalized growth [12]: 0.989 | normalized growth [13]: 0.98 | normalized growth [14]: 0.947 | normalized growth [15]: 0.31 (active) | normalized growth [16]: 0.212 (active) | normalized growth [17]: 0.398 (active) | normalized growth [18]: 0.956 | normalized growth [19]: 0.971 | normalized growth [20]: 0.975 | normalized growth [21]: 0.34 (active) | normalized growth [22]: 0.962 | normalized growth [23]: 0.381 (active) | normalized growth [24]: 0.235 (active) | normalized growth [25]: 0.183 (active) | normalized growth [26]: 0.145 (active) | normalized growth [27]: 0.161 (active) | normalized growth [28]: 0.176 (active) | normalized growth [29]: 0.202 (active) | normalized growth [30]: 0.977 | normalized growth [31]: 0.177 (active) | normalized growth [32]: 0.937 | normalized growth [33]: 0.32 (active) | normalized growth [34]: 0.987 | normalized growth [35]: 0.463 (active) | normalized growth [36]: 0.148 (active) | normalized growth [37]: 0.458 (active) | normalized growth [38]: 0.392 (active) | normalized growth [39]: 0.346 (active) | normalized growth [40]: 0.972 | normalized growth [41]: 0.345 (active) | normalized growth [42]: 0.243 (active) | normalized growth [43]: 0.354 (active) | normalized growth [44]: 0.244 (active) | normalized growth [45]: 0.317 (active) | normalized growth [46]: 0.963 | normalized growth [47]: 0.421 (active) | normalized growth [48]: 0.954 | normalized growth [49]: 0.982 | normalized growth [50]: 0.335 (active) | normalized growth [51]: 0.98 | normalized growth [52]: 0.235 (active) | normalized growth [53]: 0.977 | normalized growth [54]: 0.958 | normalized growth [55]: 0.238 (active) | normalized growth [56]: 0.969 | normalized growth [57]: 0.273 (active) | normalized growth [58]: 0.346 (active) | normalized growth [59]: 0.307 (active) | normalized growth [60]: 0.207 (active) | normalized growth [61]: 0.981 | normalized growth [62]: 0.292 (active) | normalized growth [63]: 0.279 (active) | normalized growth [64]: 0.312 (active) | normalized growth [65]: 0.977 | normalized growth [66]: 0.215 (active) | normalized growth [67]: 0.974 | normalized growth [68]: 0.962 | normalized growth [69]: 0.943 | normalized growth [70]: 0.98 | normalized growth [71]: 0.96
